The sequences below were run against CCDC102B (assay: pooled miR-30 sensor sort-seq; sequence = guide strand). Settings: shRNA.

Going from TTAACTCACAAATCACTCTGTC to TTTGTGACATCTTGAAATCAGG, the sensor-assay potency score (higher = more potent) falls from 0.63 to -1.26.

First: TTTGTTAATACAACCTGCCATC
Second: ATCAACACCATCTAGATTGGGC
The sensor-assay potency score (higher = more potent) of the first is lower: -1.01 for the first, 0.0383 for the second.

Going from TTGATGATTGTTGCATCTGGAA to TTCACCTGGATCTTCAGCCTTC, the sensor-assay potency score (higher = more potent) rises from -0.905 to 0.0425.

Compared with TTGCATTTCATCATTATGTTGA, TTCAGCTCGAACTTTACTCCAT is lower in sensor-assay potency score (higher = more potent): 0.234 for the first, 0.199 for the second.

Going from TTGTTGAATAAATCAACACCAT to TTATTCTGAGTTGTCTTCCTTC, the sensor-assay potency score (higher = more potent) rises from -0.659 to 0.72.

TAATCTATTTTTCTTATCCAAA gave a sensor-assay potency score (higher = more potent) of -1.3.

What follows are sequences tested against CCDC105 in the same assay as above. Settings: shRNA.

First: TTCAGCTCCAAGGTCTCGCTCG
Second: TTGGACTCGACCAACAACCGCT
The sensor-assay potency score (higher = more potent) of the first is lower: -0.194 for the first, -0.0723 for the second.

Compared with TTGCGCACTTCGCTGAGCCTGT, TTTTTCCATATCTCTCTCCATT is lower in sensor-assay potency score (higher = more potent): -0.764 for the first, -1.2 for the second.

Compared with TATCTGCAGCTGTTGCTCCCGG, TTAATCTTTCCTTCAGCTCCAA is higher in sensor-assay potency score (higher = more potent): -0.913 for the first, 0.0783 for the second.

Compared with TTTTCTGACCCTGTGTGCGTGG, TTGAGTAGGACCTCTGATTTTT is lower in sensor-assay potency score (higher = more potent): -0.545 for the first, -1.1 for the second.

Going from TAATCTTTCCTTCAGCTCCAAG to TTCGCTGAGCCTGTGGTCGGTG, the sensor-assay potency score (higher = more potent) rises from -0.875 to -0.476.

Going from TTTGCCATTTCTACCAAGGTGT to TATATTTCGTACACCGGAGGAT, the sensor-assay potency score (higher = more potent) rises from -0.502 to 0.16.

The sequences below were run against CCDC111 in the same assay as above. Settings: shRNA.

Compared with TAAACCAGTAATTCTTCTGGGA, TTTGATGATTTATATAGCCGAA is lower in sensor-assay potency score (higher = more potent): 0.0581 for the first, -0.728 for the second.

First: TATAGTAAAACCAAAATTCAGC
Second: TATTTCTTGTATAAACTCCGAG
The sensor-assay potency score (higher = more potent) of the first is lower: -0.935 for the first, -0.0493 for the second.

Compared with TAAAAGCTTGAGCTTGTCGATG, TTGTCGATGAAATAGTCTCCAG is lower in sensor-assay potency score (higher = more potent): -0.777 for the first, -1.27 for the second.

Compared with TTGTAAACTCTTCTTCCTCTTT, TTTTATTGAAAGAAAATCCTTG is higher in sensor-assay potency score (higher = more potent): -0.271 for the first, 0.279 for the second.

Each sequence was assayed against CCDC124 in the same assay as above. Settings: shRNA.

First: TTGAGCTTGGAGTCCTCCTCCT
Second: TTGTTTGAGCCGCGGCAGCTGG
The sensor-assay potency score (higher = more potent) of the first is higher: -0.0303 for the first, -1.54 for the second.

Compared with TCTGCTTCTTGGCATCAGCGGC, TGACGTGTTTGTCGTCGTCCTT is higher in sensor-assay potency score (higher = more potent): -1.05 for the first, -0.925 for the second.

Going from TCGTCGTCCTTCCAGTAGGCAT to TAGGCGCTGCGTCTCCTTCTTA, the sensor-assay potency score (higher = more potent) rises from -1.51 to -1.03.

First: TTTCAGCTGCGACAGCCGCATG
Second: TGAGCTTGGAGTCCTCCTCCTC
The sensor-assay potency score (higher = more potent) of the first is lower: -1.52 for the first, -1.05 for the second.

TTCTCTTGTTTGAGCCGCGGCA gave a sensor-assay potency score (higher = more potent) of -0.945.
